Counter-ions that a name gives are not always drawn.
Each compound was assayed on Saccharomyces cerevisiae BY4741 SeMeCo community (assay: z-score of subpopulation abundance vs DMSO median, subpopulation auxotrophic for HU; higher = larger share of this subpopulation than in DMSO controls). Details: 10 µM; 24 h; SM minimal medium; subpopulation (auxotrophy): HU.
Method in brief: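 Scoring was based on each subpopulation's abundance, expressed as a z-score against the vehicle-well median. A Saccharomyces cerevisiae BY4741 community with four plasmids, each restoring one auxotrophy and encoding a distinct fluorescent protein, was pre-grown overnight to OD600 1.0, diluted to 0.3, and added at 70 µl to 384-well plates acoustically predosed with library drugs (10 µM final). It then grew 24 h in minimal SM medium before paraformaldehyde fixation and automated confocal microscopy, with single-auxotroph fluorescent strains setting thresholds and autofluorescence correction.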

Row | Compound | z-score of subpopulation abundance
1 | O=C(Cn1cnnn1)N[C@@H]1C(=O)N2C(C(=O)O)=C(CSc3nncs3)CS[C@H]12 [Ceftezole] | -0.51
2 | C=C[C@]1(C)C[C@@H](OC(=O)CSC(C)(C)CNC(=O)[C@H](N)C(C)C)[C@]2(C)[C@H](C)CC[C@]3(CCC(=O)[C@H]32)[C@@H](C)[C@@H]1O [Valnemulin HCl] | 1.22
3 | CN1CCN(CCCN2c3ccccc3Sc3ccc(C(F)(F)F)cc32)CC1 [Trifluoperazine 2HCl] | 0.54
4 | CC(C)[C@H]1CC[C@H](C(=O)N[C@H](Cc2ccccc2)C(=O)O)CC1 [Nateglinide] | 0.06
5 | Nc1ccc(S(=O)(=O)NC(=O)c2ccccc2)cc1 [Sulfabenzamide] | -0.03
6 | COc1ccc(C(=O)NCc2ccc(OCCN(C)C)cc2)cc1OC [Itopride hydrochloride] | 0.11
7 | COc1ccc(-c2nc3cc(C4=NNC(=O)CC4C)ccc3[nH]2)cc1 (configuration not stated) [Pimobendan] | -0.28
8 | CC(C)N1CCN(c2ccc(OCC3COC(Cn4cncn4)(c4ccc(Cl)cc4Cl)O3)cc2)CC1 (configuration not stated) [Terconazole] | -0.58
9 | COc1cc([C@@H]2c3cc4c(cc3[C@@H](O[C@@H]3O[C@@H]5CO[C@@H](c6cccs6)O[C@H]5[C@H](O)[C@H]3O)[C@H]3COC(=O)[C@H]23)OCO4)cc(OC)c1O [Teniposide] | 1.34
10 | COc1ccc2c(c1)c(CC(=O)O)c(C)n2C(=O)c1ccc(Cl)cc1 [Indomethacin] | -0.04
11 | N[C@@H](CCC(=O)O)C(=O)O [(S)-Glutamic acid] | -0.75
12 | CC1(C)S[C@@H]2[C@H](NC(=O)Cc3ccccc3)C(=O)N2[C@H]1C(=O)O [Benzylpenicillin potassium] | -0.05
13 | Cc1nnc(NS(=O)(=O)c2ccc(N)cc2)s1 [Sulfamethizole] | -0.26
14 | CCC[C@@H]1C[C@@H](C(=O)N[C@@H]([C@H]2O[C@H](SC)[C@H](OP(=O)(O)O)[C@@H](O)[C@H]2O)[C@H](C)Cl)N(C)C1 [Clindamycin Phosphate] | -0.25
15 | CN[C@@H]1[C@H](O[C@H]2[C@H](O[C@H]3[C@H](O)[C@@H](O)[C@H](N=C(N)N)[C@@H](O)[C@@H]3N=C(N)N)O[C@@H](C)[C@]2(O)C=O)O[C@@H](CO)[C@H](O)[C@H]1O [Streptomycin sulfate] | 0.65
16 | C=C1c2cccc(O)c2C(O)=C2C(=O)[C@]3(O)C(O)=C(C(N)=O)C(=O)[C@@H](N(C)C)[C@@H]3[C@@H](O)[C@H]12 [Methacycline HCl] | -0.49

Row | Compound | z-score of subpopulation abundance
17 | COC(=O)C1=C(C)NC(C)=C(C(=O)OC)C1c1ccccc1[N+](=O)[O-] [Nifedipine] | -0.68
18 | Nc1ccc(S(=O)(=O)c2ccc(N)cc2)cc1 [Dapson] | 0.31
19 | NC(CO)(CO)CO [Trometamol] | 0.55
20 | C[C@]1(COc2ccc(N3CCC(Oc4ccc(OC(F)(F)F)cc4)CC3)cc2)Cn2cc([N+](=O)[O-])nc2O1 [Delamanid] | -0.43
21 | Nc1nc(=O)[nH]cc1F [Flucytosine] | 8.85
22 | CO[C@@H]1[C@@H](O[C@@H]2O[C@H](C)[C@@H](O[C@H]3C[C@@](C)(O)[C@@H](O)[C@H](C)O3)[C@H](N(C)C)[C@H]2O)[C@@H](CC=O)C[C@@H](C)[C@@H](O[C@H]2CC[C@H](N(C)C)[C@@H](C)O2)/C=C/C=C/C[C@@H](C)OC(=O)C[C@H]1OC(C)=O [Acetylspiramycin (ASPM)] | -0.58
23 | C[C@]12CC[C@@H]3c4ccc(OS(=O)(=O)O)cc4CC[C@H]3[C@@H]1CCC2=O [Estropipate] | -0.17
24 | COc1ccnc(C[S+]([O-])c2nc3cc(-n4cccc4)ccc3[nH]2)c1C (configuration not stated) [Ilaprazole sodium] | -0.9
25 | CN1C[C@@H]2C[C@H]1CN2c1cc2c(cc1F)c(=O)c(C(=O)O)cn2C1CC1 [Danofloxacin Mesylate] | -0.09
26 | CN(C)[C@@H]1C(=O)C(C(N)=O)=C(O)[C@@]2(O)C(=O)C3=C(O)c4c(O)ccc(Cl)c4[C@@H](O)[C@H]3C[C@@H]12 [Demeclocycline HCl] | -0.34
27 | C#C[C@]1(O)CC[C@H]2[C@@H]3CCC4=Cc5oncc5C[C@]4(C)[C@H]3CC[C@@]21C [Danazol] | 0.32
28 | Nc1c(Br)cc(Br)cc1CN[C@H]1CC[C@H](O)CC1 [Ambroxol HCl] | -1.1
29 | CCOC(=O)c1ccc(N)cc1 [Benzocaine] | -1.28
30 | O=C1c2c(O)ccc(O)c2C(=O)c2c(NCCNCCO)ccc(NCCNCCO)c21 [Mitoxantrone 2HCl] | 26.5
31 | c1ccc2[nH]c(-c3cscn3)nc2c1 [Thiabendazole] | -0.69
32 | C[C@@H](O)[C@H]1C(=O)N2C(C(=O)[O-])=C(SC3Cn4cnc[n+]4C3)[C@H](C)[C@H]12 (some centres not stated) [Biapenem] | -0.36
